Reference: PMC5540273 (PLoS ONE, 2017)

Tests used:
Details in all cases: concentration: 1 μM, replicates: in singlicate; n = 1
HIPK2 = tested on: HIPK2
HIPK3 = tested on: HIPK3
HIPK4 = tested on: HIPK4
HPK1 = tested on: HPK1
HUNK = tested on: HUNK
ICK = tested on: ICK
IGF1R = tested on: IGF1R
IKK-alpha = tested on: T1, IKK-alpha
T1 construct: gene CHUK

IKK-beta = tested on: T2, IKK-beta
T2 construct: gene IKBKB

IKK-epsilon = tested on: T3, IKK-epsilon
T3 construct: gene IKBKE
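Further: KINOMEscan kinase panel screen.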

Cl.Cl.c1ccc(-c2cc3ccncc3cc2OC2CCNCC2)cc1 [GSK1122999]
%Inh (HIPK2): 0%
%Inh (HIPK3): 20%
%Inh (HIPK4): 0%
%Inh (HPK1): 51%
%Inh (HUNK): 27%
%Inh (ICK): 0%
%Inh (IGF1R): 0%
%Inh (IKK-alpha): 72%
%Inh (IKK-beta): 98.7%
%Inh (IKK-epsilon): 9%

CS(=O)(=O)CCNCc1ccc(-c2ccc3ncnc(Nc4ccc(OCc5ccccc5)c(Cl)c4)c3c2)o1.Cl [GW574783]
%Inh (HIPK2): 13%
%Inh (HIPK3): 18%
%Inh (HIPK4): 18%
%Inh (HPK1): 22%
%Inh (HUNK): 14%
%Inh (ICK): 0%
%Inh (IGF1R): 13%
%Inh (IKK-alpha): 0%
%Inh (IKK-beta): 0%
%Inh (IKK-epsilon): 7%

Clc1cc(Nc2ncnc3cc[nH]c23)ccc1OCc1ccccn1
%Inh (HIPK2): 19%
%Inh (HIPK3): 27%
%Inh (HIPK4): 0%
%Inh (HPK1): 0%
%Inh (HUNK): 13%
%Inh (ICK): 18%
%Inh (IGF1R): 0%
%Inh (IKK-alpha): 9%
%Inh (IKK-beta): 20%
%Inh (IKK-epsilon): 27%

CNc1nccc(-c2c(-c3ccc(F)cc3)ncn2C2CCN(C)CC2)n1 [SB-222903]
%Inh (HIPK2): 5%
%Inh (HIPK3): 0%
%Inh (HIPK4): 0%
%Inh (HPK1): 0%
%Inh (HUNK): 39%
%Inh (ICK): 0%
%Inh (IGF1R): 0%
%Inh (IKK-alpha): 0%
%Inh (IKK-beta): 0%
%Inh (IKK-epsilon): 0%

N#Cc1ccc(Oc2ccc(Nc3ncnc4cc[nH]c34)cc2Cl)cc1
%Inh (HIPK2): 32%
%Inh (HIPK3): 10%
%Inh (HIPK4): 4%
%Inh (HPK1): 0%
%Inh (HUNK): 1%
%Inh (ICK): 0%
%Inh (IGF1R): 0%
%Inh (IKK-alpha): 2%
%Inh (IKK-beta): 17%
%Inh (IKK-epsilon): 12%

Cl.c1ccc(Cn2ncc3cc(Nc4ncnc5ccccc45)ccc32)cc1 [GW273749]
%Inh (HIPK2): 0%
%Inh (HIPK3): 0%
%Inh (HIPK4): 0%
%Inh (HPK1): 20%
%Inh (HUNK): 0%
%Inh (ICK): 0%
%Inh (IGF1R): 0%
%Inh (IKK-alpha): 0%
%Inh (IKK-beta): 31%
%Inh (IKK-epsilon): 24%

COc1ccc(-c2oc3ncnc(N)c3c2-c2ccc(OC)cc2)cc1 [SB-589132]
%Inh (HIPK2): 25%
%Inh (HIPK3): 3%
%Inh (HIPK4): 0%
%Inh (HPK1): 40%
%Inh (HUNK): 8%
%Inh (ICK): 0%
%Inh (IGF1R): 0%
%Inh (IKK-alpha): 49%
%Inh (IKK-beta): 4%
%Inh (IKK-epsilon): 6%

COC(=O)c1cccc(NC(=O)NCCNc2ccnc(Nc3ccc(F)cc3)n2)c1 [GSK1379883]
%Inh (HIPK2): 0%
%Inh (HIPK3): 0%
%Inh (HIPK4): 0%
%Inh (HPK1): 45%
%Inh (HUNK): 90%
%Inh (ICK): 0%
%Inh (IGF1R): 6%
%Inh (IKK-alpha): 0%
%Inh (IKK-beta): 0%
%Inh (IKK-epsilon): 1%

CCc1nc(-c2cccc(C)c2)c(-c2ccnc(NC(=O)c3ccccc3)c2)s1
%Inh (HIPK2): 9%
%Inh (HIPK3): 0%
%Inh (HIPK4): 0%
%Inh (HPK1): 0%
%Inh (HUNK): 0%
%Inh (ICK): 59%
%Inh (IGF1R): 2%
%Inh (IKK-alpha): 0%
%Inh (IKK-beta): 0%
%Inh (IKK-epsilon): 100%

Nc1nc(-c2cccnc2)c(-c2ccnc3ccccc23)s1 [GW684083]
%Inh (HIPK2): 0%
%Inh (HIPK3): 0%
%Inh (HIPK4): 0%
%Inh (HPK1): 28%
%Inh (HUNK): 0%
%Inh (ICK): 0%
%Inh (IGF1R): 13%
%Inh (IKK-alpha): 20%
%Inh (IKK-beta): 0%
%Inh (IKK-epsilon): 21%

Cc1ccc(NC(=O)c2cccc(C#N)c2)cc1-c1ccc(C(=O)Nc2ccncc2)cc1 [GSK1398463]
%Inh (HIPK2): 0%
%Inh (HIPK3): 8%
%Inh (HIPK4): 0%
%Inh (HPK1): 40%
%Inh (HUNK): 0%
%Inh (ICK): 35%
%Inh (IGF1R): 14%
%Inh (IKK-alpha): 32%
%Inh (IKK-beta): 36%
%Inh (IKK-epsilon): 15%

COc1ccc(NC(=O)Nc2ccc(C)c(-c3ccc(C(=O)Nc4ccncc4)cc3)c2)cc1 [GSK1398475]
%Inh (HIPK2): 0%
%Inh (HIPK3): 4%
%Inh (HIPK4): 0%
%Inh (HPK1): 47%
%Inh (HUNK): 7%
%Inh (ICK): 0%
%Inh (IGF1R): 0%
%Inh (IKK-alpha): 0%
%Inh (IKK-beta): 0%
%Inh (IKK-epsilon): 0%

FC(F)(F)c1ccc(-c2cc(-c3c[nH]nc3-c3ccccn3)ccn2)cc1 [GW599550]
%Inh (HIPK2): 0%
%Inh (HIPK3): 21%
%Inh (HIPK4): 0%
%Inh (HPK1): 26%
%Inh (HUNK): 0%
%Inh (ICK): 0%
%Inh (IGF1R): 28%
%Inh (IKK-alpha): 0%
%Inh (IKK-beta): 0%
%Inh (IKK-epsilon): 47%

CN1c2ccc(-c3ccc(C(=O)NCCO)cc3)cc2-c2[nH]ncc2S1(=O)=O
%Inh (HIPK2): 52%
%Inh (HIPK3): 39%
%Inh (HIPK4): 16%
%Inh (HPK1): 22%
%Inh (HUNK): 0%
%Inh (ICK): 0%
%Inh (IGF1R): 7%
%Inh (IKK-alpha): 0%
%Inh (IKK-beta): 0%
%Inh (IKK-epsilon): 31%

CNc1nccc(-c2c(-c3ccc(F)cc3)ncn2CCCN2CCOCC2)n1 [SB-222516]
%Inh (HIPK2): 0%
%Inh (HIPK3): 0%
%Inh (HIPK4): 0%
%Inh (HPK1): 0%
%Inh (HUNK): 39%
%Inh (ICK): 37%
%Inh (IGF1R): 2%
%Inh (IKK-alpha): 0%
%Inh (IKK-beta): 0%
%Inh (IKK-epsilon): 0%

CCn1c(-c2ccncc2)nc2cnccc21 [SB-735216]
%Inh (HIPK2): 18%
%Inh (HIPK3): 24%
%Inh (HIPK4): 15%
%Inh (HPK1): 0%
%Inh (HUNK): 27%
%Inh (ICK): 10%
%Inh (IGF1R): 0%
%Inh (IKK-alpha): 20%
%Inh (IKK-beta): 23%
%Inh (IKK-epsilon): 10%

O=C(c1ccc(-c2cc(-c3c[nH]nc3-c3ccccn3)ccn2)cc1)N1CCCC1 [GW792479]
%Inh (HIPK2): 0%
%Inh (HIPK3): 0%
%Inh (HIPK4): 24%
%Inh (HPK1): 20%
%Inh (HUNK): 9%
%Inh (ICK): 0%
%Inh (IGF1R): 0%
%Inh (IKK-alpha): 0%
%Inh (IKK-beta): 0%
%Inh (IKK-epsilon): 0%
